# Unmarked numbers belong to inactive results. Active and inactive are the calls of the source.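 How the source made its calls, unless noted: active means mean inhibition above 46.68%, the untreated control wells mean plus 3 SD; inactive means the rest.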
# Columns and labels:
# [1] = molecular target: Nuclear receptor coactivator 3 (Homo sapiens) (UniProt Q9Y6Q9); assay: SRC3 coactivator transcriptional activity inhibitors, confirmation, cell-based, luminescence, quadruplicate (AID 588792;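 active means mean inhibition over 43.08%, the solvent-only control mean plus 3 SD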;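 further: 0% = DMSO treated cells and 100% = gossypol at 36 µM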); conditions: HEK293 GAL4-SRC3 luciferase reporter, at 3.6 µM, hits give high values
# Nuclear receptor coactivator 3 (Homo sapiens), sequence (Q9Y6Q9 whole entry, looked up, the tested form may be a part): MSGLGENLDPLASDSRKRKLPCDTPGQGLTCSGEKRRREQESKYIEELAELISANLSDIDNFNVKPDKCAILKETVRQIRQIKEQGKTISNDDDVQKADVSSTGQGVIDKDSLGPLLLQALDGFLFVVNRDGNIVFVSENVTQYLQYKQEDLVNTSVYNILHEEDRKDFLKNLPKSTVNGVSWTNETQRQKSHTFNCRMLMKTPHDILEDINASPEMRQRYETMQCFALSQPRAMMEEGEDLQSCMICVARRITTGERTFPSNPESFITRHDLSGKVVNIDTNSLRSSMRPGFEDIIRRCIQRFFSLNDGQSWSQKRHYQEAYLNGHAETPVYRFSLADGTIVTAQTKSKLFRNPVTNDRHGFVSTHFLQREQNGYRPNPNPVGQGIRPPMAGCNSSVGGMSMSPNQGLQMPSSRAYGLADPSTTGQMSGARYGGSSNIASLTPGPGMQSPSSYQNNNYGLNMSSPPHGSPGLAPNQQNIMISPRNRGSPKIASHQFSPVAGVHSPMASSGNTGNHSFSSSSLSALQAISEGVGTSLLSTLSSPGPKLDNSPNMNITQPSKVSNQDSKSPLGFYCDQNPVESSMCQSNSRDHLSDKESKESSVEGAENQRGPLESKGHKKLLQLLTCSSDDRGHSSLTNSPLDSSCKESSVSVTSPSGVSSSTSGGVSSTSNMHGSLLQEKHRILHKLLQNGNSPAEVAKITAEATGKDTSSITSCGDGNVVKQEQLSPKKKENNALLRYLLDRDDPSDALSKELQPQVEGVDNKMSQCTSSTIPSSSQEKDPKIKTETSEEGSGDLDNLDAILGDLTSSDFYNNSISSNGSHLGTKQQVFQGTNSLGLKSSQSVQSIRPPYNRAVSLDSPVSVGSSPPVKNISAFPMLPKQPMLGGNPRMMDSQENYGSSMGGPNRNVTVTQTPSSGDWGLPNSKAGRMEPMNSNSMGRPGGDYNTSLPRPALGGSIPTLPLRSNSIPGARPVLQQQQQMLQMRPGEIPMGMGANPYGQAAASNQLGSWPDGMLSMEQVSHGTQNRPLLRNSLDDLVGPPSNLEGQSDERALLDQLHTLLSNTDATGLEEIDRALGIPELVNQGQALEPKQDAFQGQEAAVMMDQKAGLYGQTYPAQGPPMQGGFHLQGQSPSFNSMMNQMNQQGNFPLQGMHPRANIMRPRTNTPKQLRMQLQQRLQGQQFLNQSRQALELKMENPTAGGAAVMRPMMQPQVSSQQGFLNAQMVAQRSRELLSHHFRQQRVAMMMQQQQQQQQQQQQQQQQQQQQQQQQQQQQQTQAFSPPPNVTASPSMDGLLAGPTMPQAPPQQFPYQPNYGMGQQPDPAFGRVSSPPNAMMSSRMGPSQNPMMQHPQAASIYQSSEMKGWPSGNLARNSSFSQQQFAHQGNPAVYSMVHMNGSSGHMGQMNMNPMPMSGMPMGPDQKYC
# [2] = test system: transactivating tegument protein VP16 (Human herpesvirus 1), Gal4-VP16 luciferase reporter; assay: VP16 transactivation inhibitors, counter-screen for SRC3 inhibitor project, cell-based, luminescence, high throughput (AID 588794; in the data active means inhibition above about 30%); conditions: mammalian cells, VP16-driven luciferase reporter luminescence; at 3.6 µM; hits give high values
# [3] = molecular target: Nuclear receptor coactivator 1 (Homo sapiens) (UniProt Q15788); assay: SRC1 coactivator transcriptional activity inhibitors, confirmation, cell-based, luminescence, quadruplicate (AID 588820); conditions: HEK293 GAL4-SRC1 luciferase reporter, at 3.6 µM, hits give high values;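 further: 0% = DMSO wells and 100% = gossypol 36 µM treated wells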
# Nuclear receptor coactivator 1 (Homo sapiens), sequence (Q15788 whole entry, looked up, the tested form may be a part): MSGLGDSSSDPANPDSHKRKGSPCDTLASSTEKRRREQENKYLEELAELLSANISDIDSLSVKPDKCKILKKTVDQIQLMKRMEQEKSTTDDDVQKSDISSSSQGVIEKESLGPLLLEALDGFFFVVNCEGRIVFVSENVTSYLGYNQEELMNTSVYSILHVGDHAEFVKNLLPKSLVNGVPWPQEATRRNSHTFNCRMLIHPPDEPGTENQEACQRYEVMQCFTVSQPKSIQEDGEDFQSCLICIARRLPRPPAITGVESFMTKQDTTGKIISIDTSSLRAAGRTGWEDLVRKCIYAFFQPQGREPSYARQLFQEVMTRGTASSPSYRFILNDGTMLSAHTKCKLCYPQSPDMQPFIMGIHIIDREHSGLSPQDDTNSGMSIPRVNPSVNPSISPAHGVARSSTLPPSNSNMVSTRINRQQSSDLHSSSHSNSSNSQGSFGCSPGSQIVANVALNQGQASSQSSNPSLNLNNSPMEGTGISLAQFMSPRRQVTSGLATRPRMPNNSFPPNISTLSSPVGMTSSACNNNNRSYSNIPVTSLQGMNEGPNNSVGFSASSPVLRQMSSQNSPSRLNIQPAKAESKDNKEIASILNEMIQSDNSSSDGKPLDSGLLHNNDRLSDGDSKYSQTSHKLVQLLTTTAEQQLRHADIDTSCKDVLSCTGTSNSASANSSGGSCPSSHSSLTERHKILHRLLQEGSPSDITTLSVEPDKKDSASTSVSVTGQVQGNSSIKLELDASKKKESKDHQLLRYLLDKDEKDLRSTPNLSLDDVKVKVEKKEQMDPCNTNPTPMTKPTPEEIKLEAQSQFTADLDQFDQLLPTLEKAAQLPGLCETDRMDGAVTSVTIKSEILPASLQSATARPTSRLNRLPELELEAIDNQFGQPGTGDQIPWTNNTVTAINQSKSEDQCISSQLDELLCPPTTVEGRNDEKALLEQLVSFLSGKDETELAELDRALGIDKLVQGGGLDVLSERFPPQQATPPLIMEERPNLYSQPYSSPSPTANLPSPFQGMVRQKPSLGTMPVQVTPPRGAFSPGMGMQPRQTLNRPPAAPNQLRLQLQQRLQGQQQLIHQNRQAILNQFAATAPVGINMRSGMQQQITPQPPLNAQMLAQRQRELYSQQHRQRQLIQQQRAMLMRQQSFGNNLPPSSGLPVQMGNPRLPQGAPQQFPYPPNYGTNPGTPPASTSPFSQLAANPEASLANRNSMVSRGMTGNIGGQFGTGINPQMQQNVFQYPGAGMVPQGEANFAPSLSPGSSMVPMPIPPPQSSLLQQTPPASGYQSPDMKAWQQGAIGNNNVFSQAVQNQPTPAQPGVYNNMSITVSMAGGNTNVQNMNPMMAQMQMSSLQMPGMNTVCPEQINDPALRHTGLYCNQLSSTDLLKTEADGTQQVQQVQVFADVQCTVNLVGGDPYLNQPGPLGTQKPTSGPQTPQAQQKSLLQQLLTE
# [4] = VP16 transactivation inhibitors, counter-screen for SRC1 inhibitor project, cell-based, luminescence, high throughput (AID 588824; in the data active means inhibition above about 25%); conditions: cell-based VP16 transactivation luciferase luminescence; at 3.6 µM; hits give high values
Structure (SMILES),inhibition [1],inhibition [2],inhibition [3],inhibition [4]
CC(C)(C)NC(=O)C(c1ccncc1)N(Cc1cccs1)C(=O)Cn1nnc(-c2ccc(F)cc2)n1 (stereo not given),59.4% (active),35% (active),43%,29.1% (active)
COc1ccc(NC(=O)c2cc([N+](=O)[O-])ccc2O)cc1,42.1%,35.5% (active),-37.7%,29.2% (active)
O=C(N/N=C/c1cc(Cl)ccc1O)C(=O)Nc1ccccc1OC(F)(F)C(F)F,29.3%,38.3% (active),37.7%,44.3% (active)
c1nc(NCc2ccc3c(c2)OCO3)c2cc(-c3ccoc3)ccc2n1,70.4% (active),51.5% (active),54.8% (active),45.4% (active)
CCCNC(=O)c1nnsc1S(=O)(=O)c1ccc(Cl)cc1,55.7% (active),6.39%,-64.8%,5.6%

# — PubChem BioAssay
